Consider 1 compound from PubChem BioAssay (NCATS).

SMILES strings stand for the structures. Inconclusive results are not listed. Where a call stands in place of a potency, no number is given. Calls of active or inactive are those of the source. Calls follow the shape of the dose curve; as a rule, active = well fitted inhibition curve with a large enough effect; inconclusive = small, poorly fitted or top-dose-only effect; inactive = flat fitted curve, though single readings scatter.

The assay concerns Zika virus NS2B-NS3 protease. Kind of assay: Primary screen GU AMC qHTS for Zika virus inhibitors (AID 1347154). Also: nearly all actives have a fitted effect of over 70% in size. The method in brief: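 Fluorogenic AMC-substrate cleavage by noncovalent NS2B-NS3 protease complex (25 nM, pH 8.0 Tris buffer with Tween 20) followed for 15 minutes at room temperature (~20% conversion). Percent inhibition from ex340/em450 signal change, fitted by 4-parameter Hill equation.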
(Quantitative high-throughput screening tests each substance at several concentrations.)

Take `O=C(O)C(Cc1ccc2c(c1)oc1ccccc12)NCP(=O)(O)O` (stereo unspecified): the Potency result is “inactive”.
